The text below walks through data of PMC5540273 (PLoS ONE, 2017).

Structures are written as SMILES.

Some test systems named below: MKK7; MKNK1; MKNK2; MLK2; MLK3; MRCKA; MST1R; MST4; MTOR; MUSK; MYLK2; MYLK4; MYLK.
Common to all, as to details: concentration: 1 μM, replicates: in singlicate; n = 1
The subject of the next experiment is T1, MINK.
T1 construct: gene MINK1

The test system of another experiment is T2, MLCK.
T2 construct: gene MYLK3

For another experiment, the system named is T3, MLK1.
T3 construct: gene MAP3K9

The test system of another experiment is T4, MRCKB.
T4 construct: gene CDC42BPB

For the next experiment, the system named is T5, MST1.
T5 construct: gene STK4

The subject of another experiment is T6, MST2.
T6 construct: gene STK3

The next experiment deals with T7, MST3.
T7 construct: gene STK24
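Note: KINOMEscan kinase panel screen.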

On to `O=C(Nc1n[nH]c2nc(-c3cccs3)c(Br)cc12)C1CC1` [SB-735297], for which the “%Inh” value is given as 28% with MINK; 0% in the experiment with MKK7; 46% with MKNK1; 39% in the experiment on MKNK2; 90% in the experiment with MLCK; 0% in the experiment on MLK1. Also, the “%Inh” value in the experiment on MLK2 was 0%; in the experiment on MLK3, 0%; in the experiment on MRCKA, 16%; in the experiment with MRCKB it was 0%; in the experiment on MST1R, 0%; in the experiment on MST1, 3%. The “%Inh” value was found to be 4% in the experiment on MST2; 0% in the experiment with MST3; 5% in the experiment with MST4; 0% with MTOR; 0% in the experiment on MUSK; 99.4% in the experiment on MYLK2. Moreover, the “%Inh” value in the experiment with MYLK4 and with MYLK was 29% in each case.

Take `COc1ccc(-c2coc3ccc(-c4nnc(C)o4)cc23)cc1`: the “%Inh” value with MINK, in the experiment on MKK7, in the experiment on MKNK1, in the experiment with MKNK2, in the experiment on MLCK and in the experiment with MLK1 was 0% throughout. Further, the “%Inh” value in the experiment on MLK2 is 5%; in the experiment with MLK3, 1%; with MRCKA, 0%; in the experiment on MRCKB it was 0%; in the experiment on MST1R, 0%; in the experiment on MST1 it was 0%. For the same molecule, the “%Inh” value is 0% with MST2; 0% in the experiment with MST3; 0% in the experiment on MST4; 5% in the experiment with MTOR; 4% with MUSK; 18% with MYLK2. Moreover, the “%Inh” value is 14% in the experiment on MYLK4 and 0% in the experiment with MYLK.

On to `O=C(Nc1n[nH]c2nc(-c3cccs3)c(Br)cc12)C1CCCC1` [SB-743341], for which the “%Inh” value in the experiment on MINK was found to be 8%; in the experiment on MKK7, 12%; in the experiment on MKNK1, 23%; with MKNK2, 67%; with MLCK it was 86%; with MLK1 it was 0%. Also, the “%Inh” value is on record as 38% in the experiment with MLK2; 19% in the experiment on MLK3; 0% with MRCKA; 0% in the experiment with MRCKB; 17% with MST1R; 0% in the experiment with MST1. Also, the “%Inh” value is 51% in the experiment on MST2; 0% in the experiment with MST3; 2% with MST4; 12% in the experiment with MTOR; 37% in the experiment with MUSK; 97.7% in the experiment with MYLK2. Moreover, the “%Inh” value in the experiment on MYLK4 turned out to be 17%; with MYLK it was 24%.

As for `COc1ccc(CSc2nnc(-c3ccc4ncsc4c3)o2)cc1C(F)(F)F`, the “%Inh” value in the experiment on MINK, in the experiment on MKK7, in the experiment on MKNK1, in the experiment on MKNK2, in the experiment on MLCK and with MLK1 was 0% throughout. Also, the “%Inh” value with MLK2 stood at 23%; in the experiment with MLK3, 0%; in the experiment on MRCKA, 0%; in the experiment with MRCKB it was 0%; in the experiment with MST1R it was 0%; in the experiment on MST1, 0%. The “%Inh” value was determined as 0% in the experiment with MST2; 0% in the experiment with MST3; 0% in the experiment on MST4; 8% in the experiment with MTOR; 1% with MUSK; 16% with MYLK2. For the same molecule, the “%Inh” value in the experiment with MYLK4 worked out at 1%; in the experiment on MYLK it was 0%.

On to `CC[C@@H]1CO[C@H](C(=O)Nc2ccccc2)CN1c1cc(-c2ccc3c(N)n[nH]c3c2)nc(NC)n1` [GSK2376236], for which the “%Inh” value worked out at 0% with MINK; 0% in the experiment on MKK7; 6% in the experiment on MKNK1; 0% with MKNK2; 0% in the experiment on MLCK; 0% in the experiment on MLK1. The “%Inh” value was determined as 0% with MLK2; 14% with MLK3; 14% in the experiment on MRCKA; 0% in the experiment with MRCKB; 26% in the experiment on MST1R; 0% in the experiment on MST1. The “%Inh” value with MST2 amounted to 10%; with MST3, 0%; in the experiment on MST4, 0%; in the experiment on MTOR, 9%; with MUSK it was 2%; in the experiment with MYLK2 it was 8%. In addition, the entries for the “%Inh” value in the experiment on MYLK4 and in the experiment on MYLK were 10% and 22%, respectively.

Regarding `FC(F)(F)c1ccccc1-c1cc(-c2c[nH]nc2-c2ccccn2)ccn1` [GW679396], the “%Inh” value in the experiment with MINK is on record as 11%; with MKK7, 0%; in the experiment with MKNK1 it was 5%; in the experiment with MKNK2 it was 0%; in the experiment with MLCK it was 4%; in the experiment on MLK1 it was 0%. For the same molecule, the “%Inh” value turned out to be 0% in the experiment on MLK2; 1% in the experiment with MLK3; 0% in the experiment on MRCKA; 0% in the experiment with MRCKB; 13% in the experiment with MST1R; 4% in the experiment on MST1. For the same molecule, the “%Inh” value in the experiment with MST2 is listed as 0%; in the experiment with MST3, 5%; in the experiment with MST4, 0%; in the experiment with MTOR, 0%; in the experiment with MUSK, 0%; in the experiment on MYLK2, 26%. In addition, the “%Inh” value with MYLK4 stood at 0%; in the experiment with MYLK, 8%.

`Cc1ccc(NC(=O)Nc2ccccc2F)cc1-c1ccc(C(=O)Nc2ccncc2)cc1` [GSK1398477]: the “%Inh” value is 0% in the experiment with MINK; 0% with MKK7; 4% with MKNK1; 0% with MKNK2; 11% with MLCK; 4% in the experiment with MLK1. The “%Inh” value in the experiment with MLK2 was found to be 17%; in the experiment on MLK3, 33%; in the experiment on MRCKA it was 17%; with MRCKB, 30%; with MST1R, 33%; with MST1 it was 22%. Moreover, the “%Inh” value in the experiment on MST2 came out at 7%; in the experiment on MST3, 0%; with MST4 it was 0%; with MTOR it was 11%; in the experiment with MUSK it was 31%; in the experiment with MYLK2 it was 19%. For the same molecule, the “%Inh” value is reported as 7% in the experiment with MYLK4 and 23% in the experiment with MYLK.

Consider `CS(=O)(=O)CCNCc1nc(-c2ccc3ncnc(Nc4ccc(OCc5ccccc5)c(Cl)c4)c3c2)cs1.Cl` [GW582764], for which the “%Inh” value is 0% in the experiment with MINK; 0% in the experiment with MKK7; 0% with MKNK1; 0% in the experiment with MKNK2; 89% with MLCK; 0% with MLK1. Further, the “%Inh” value is 0% in the experiment on MLK2; 0% in the experiment with MLK3; 3% in the experiment with MRCKA; 0% with MRCKB; 14% in the experiment on MST1R; 0% in the experiment on MST1. Besides, the “%Inh” value in the experiment on MST2 is on record as 0%; in the experiment with MST3, 0%; in the experiment with MST4, 0%; in the experiment on MTOR, 8%; in the experiment on MUSK it was 0%; in the experiment on MYLK2 it was 3%. The “%Inh” value in the experiment with MYLK4 and in the experiment with MYLK was 0% each time.

As for `CS(=O)(=O)CCNCc1nc(-c2ccc3ncnc(Nc4ccc5c(cnn5Cc5ccccc5)c4)c3c2)cs1.Cl.Cl` [GW569716], the “%Inh” value was found to be 1% with MINK; 0% with MKK7; 0% with MKNK1; 23% in the experiment with MKNK2; 0% with MLCK; 1% with MLK1. In addition, the “%Inh” value in the experiment with MLK2 is reported as 0%; in the experiment on MLK3, 0%; in the experiment on MRCKA, 17%; in the experiment on MRCKB, 18%; in the experiment with MST1R it was 10%; in the experiment with MST1, 3%. For the same molecule, the “%Inh” value came out at 0% in the experiment with MST2; 0% with MST3; 0% in the experiment on MST4; 17% in the experiment with MTOR; 0% in the experiment on MUSK; 0% with MYLK2. In addition, the “%Inh” value in the experiment with MYLK4 worked out at 10%; with MYLK, 0%.

Turning to `Nc1ncnc2occ(-c3ccc4c(c3)CCN4C(=O)Cc3cc(F)ccc3F)c12` [GSK2645446], the “%Inh” value in the experiment with MINK, with MKK7, with MKNK1, in the experiment with MKNK2, with MLCK and with MLK1 was 0% each time. Moreover, the “%Inh” value stood at 10% in the experiment with MLK2; 6% with MLK3; 22% with MRCKA; 0% in the experiment with MRCKB; 11% in the experiment on MST1R; 21% in the experiment with MST1. Also, the “%Inh” value in the experiment with MST2 was 0%; in the experiment with MST3, 13%; in the experiment with MST4 it was 0%; with MTOR it was 3%; in the experiment on MUSK, 3%; with MYLK2, 27%. For the same molecule, the “%Inh” value in the experiment on MYLK4 was 7%; in the experiment on MYLK it was 9%.

For the molecule `Cc1ccccc1-c1cc(-c2c[nH]nc2-c2ccccn2)ccn1` [GW680061], the “%Inh” value with MINK is recorded as 31%; in the experiment with MKK7 it was 0%; with MKNK1, 9%; in the experiment with MKNK2 it was 0%; with MLCK it was 0%; in the experiment with MLK1, 0%. Also, the “%Inh” value turned out to be 2% in the experiment with MLK2; 0% in the experiment with MLK3; 0% in the experiment with MRCKA; 0% with MRCKB; 12% in the experiment with MST1R; 0% in the experiment with MST1. Also, the “%Inh” value was 0% in the experiment with MST2; 0% with MST3; 10% with MST4; 30% with MTOR; 10% in the experiment with MUSK; 0% with MYLK2. Also, the entries for the “%Inh” value in the experiment on MYLK4 and in the experiment with MYLK were 0% and 1%, respectively.
